Source: PubChem
Shown are actives, neighbours in structure and some others; about 12% of the full set was active somewhere.
BAZ2B block – blocks human BAZ2B; Q9UIF8; AlphaScreen BAZ2B-H3K14Ac peptide displacement; Potency, µM (top dose mostly 114 µM), inactives show at the highest dose activity change, negative = inhibition, hits mostly inhibitors; actives 4.4% (n = 360,000); AID 504333; note: % is set by controls: 0 for no effect and ±100 for the full control effect; nearly all actives have a fitted effect of over 60% in size
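Multi-concentration screen (max 110 uM) measuring displacement of acetylated histone H3 peptide from BAZ2B by AlphaScreen, using 50 nM protein, 50 nM peptide and 10 ug/mL streptavidin donor plus Ni-chelate acceptor beads.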
Sfp inh – blocks B. subtilis Sfp PPTase activity; Q9F4F7; Biochemical Sfp PPTase activity, qHTS; Potency, µM, for inactives: largest response in the series, negative = inhibition, most hits filed as inhibitors; actives 3.5% (n = 310,000); AID 1490;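 note: the enzyme is Sfp with the accession as filed and its product quenches rhodamine fluorescence; 0% = enzyme reaction without inhibitor and -100% = no enzyme wells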
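After 15 min at room temperature with compound, 15 nM Sfp received 5 uM rhodamine-CoA plus 12.5 uM BHQ-2-ybbR (50 mM Hepes pH 7.6, 10 mM MgCl2). Rate came from the fluorescence difference over 30 min, ex 525/em 598 nm.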
JMJD2A Tudor inh – blocks the human JMJD2A Tudor domain | actives 4.4% (n = 390,000) | Potency, µM (top dose mostly 114 µM), for the others: top-dose activity change, negative = inhibition, actives largely listed as inhibitors | AlphaScreen JMJD2A-Tudor / H3K4me3 peptide binding | O75164 | AID 504339; note: % is set by controls: 0 for no effect and ±100 for the full control effect; nearly all actives have a fitted effect of over 50% in size
Target sequence (O75164 whole entry, looked up, the tested form may be a part): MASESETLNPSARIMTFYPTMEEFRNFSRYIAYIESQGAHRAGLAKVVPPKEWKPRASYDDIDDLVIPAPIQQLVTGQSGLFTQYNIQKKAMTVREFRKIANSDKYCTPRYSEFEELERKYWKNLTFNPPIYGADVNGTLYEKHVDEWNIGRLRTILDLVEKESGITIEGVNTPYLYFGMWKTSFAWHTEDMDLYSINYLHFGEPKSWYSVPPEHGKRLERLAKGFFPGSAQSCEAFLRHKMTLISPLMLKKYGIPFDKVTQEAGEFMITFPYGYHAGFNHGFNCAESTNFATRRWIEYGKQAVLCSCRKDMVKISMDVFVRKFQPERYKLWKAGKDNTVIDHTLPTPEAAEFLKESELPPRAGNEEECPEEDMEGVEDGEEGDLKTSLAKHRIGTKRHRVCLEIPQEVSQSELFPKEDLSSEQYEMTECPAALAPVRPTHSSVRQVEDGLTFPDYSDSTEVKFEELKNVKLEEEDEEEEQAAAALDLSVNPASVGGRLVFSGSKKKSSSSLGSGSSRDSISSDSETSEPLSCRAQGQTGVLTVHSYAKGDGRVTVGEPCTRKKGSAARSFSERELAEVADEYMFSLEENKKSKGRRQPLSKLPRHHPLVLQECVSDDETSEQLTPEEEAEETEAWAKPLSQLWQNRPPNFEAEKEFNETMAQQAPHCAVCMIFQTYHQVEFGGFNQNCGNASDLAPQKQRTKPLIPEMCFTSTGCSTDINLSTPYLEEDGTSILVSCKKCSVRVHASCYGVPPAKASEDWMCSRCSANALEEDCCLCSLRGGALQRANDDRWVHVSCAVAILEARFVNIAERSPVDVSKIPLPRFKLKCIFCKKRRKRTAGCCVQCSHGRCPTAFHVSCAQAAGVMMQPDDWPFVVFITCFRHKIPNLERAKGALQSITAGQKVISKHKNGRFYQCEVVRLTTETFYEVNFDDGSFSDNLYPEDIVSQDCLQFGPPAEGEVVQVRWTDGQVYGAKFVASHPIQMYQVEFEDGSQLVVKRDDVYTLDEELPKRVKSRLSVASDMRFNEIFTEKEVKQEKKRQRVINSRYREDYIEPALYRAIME
HP1b chromo inh – blocks HP1-beta chromodomain binding to methylated histone tails | AlphaScreen HP1-beta / biotin-H3K9me3 peptide binding | Potency, µM (titrated, usually from 114 µM), for inactives: at the highest dose activity change, negative = inhibition, actives largely listed as inhibitors | actives 0.56% (n = 390,000); note: nearly all actives have a fitted effect of over 70% in size
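HP1-beta protein (50 nM final) preincubated 30 min at room temperature with biotinylated H3(1-18)K9me3 peptide (50 nM) in PBS pH 7.4, 0.01% Tween-20, then compound added for 30 min. AlphaScreen streptavidin donor/nickel chelate acceptor beads (10 ug/mL final), 30 min dark, luminescence read.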
G9a inh – blocks human histone lysine methyltransferase G9a | actives 8.8% (n = 350,000) | G9a H3K9 monomethylation, AlphaScreen, 2 h | Potency, µM (highest dose often 102 µM), without a hit: at the highest dose activity, negative = inhibition, actives largely listed as inhibitors; note: % is set by controls: 0 for no effect and ±100 for the full control effect; nearly all actives have a fitted effect of over 75% in size
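G9a (20 nM) preincubated 15 min RT with compounds, then 500 nM biotinylated H3K9 peptide and 20 uM SAM added; 2 h RT reaction. Monomethyl-H3K9 product detected by AlphaScreen with anti-H3K9me1 antibody, streptavidin donor and anti-rabbit IgG acceptor beads.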
Active calls of the source: *; ? = inconclusive; . = no result given; [ ] = remark or other dose. Calls come from the whole dose curve; as a rule, active = well fitted curve in the direction sought with a large enough effect; inconclusive = small, poorly fitted or top-dose-only effect, or another doubt; inactive = no such curve, though single readings can be large; an effect the other way counts as inactive or inconclusive. Potency is the fitted concentration of half-maximal effect.

SMILES | BAZ2B block | Sfp inh | JMJD2A Tudor inh | HP1b chromo inh | G9a inh
COc1ccc(-c2noc(C(C)NC(=O)c3ccco3)n2)cc1 (centres undefined) | -4.5% | . | -9.4% | 11.1% | -0.9%[59 µM]
CCOc1ccc(CN(C(=O)/C=C/c2ccco2)C2CCS(=O)(=O)C2)cc1 (centres undefined) | ? | ? | -31.8% | 19.7% | 44.7µM*
COc1cc2ccccc2cc1C(=O)N1CCCC(C(F)(F)F)C1 (centres undefined) | 50.6% | . | -6.0% | ? | -1.3%[12.7 µM]
N#Cc1ccccc1OCCCNC1CCCC1 | ? | 25.1% | -100.0% | ? | 20µM*
Clc1ccc(Cl)c(-c2nn3c(COc4ccccc4)nnc3s2)c1 | 5.4% | 14.1µM* | ? | ? | 1.78µM*
COc1ccc(C(=O)N/N=C/c2cc(Br)ccc2O)cc1OC | -13.7% | 10.9% | -19.0% | ? | .
CCOc1ccc(NCc2ccccc2OCc2cccc(F)c2)cc1 | ? | -19.9% | ? | 2.7% | 10µM*
COc1ccc(C2=NN(S(C)(=O)=O)C(c3cn(-c4ccccc4)nc3-c3cccs3)C2)cc1 (centres undefined) | -26.0% | . | -19.8% | 7.9% | 1.1%[59 µM]
Cc1cc(C)c(NC(=O)Cn2nnc(S(=O)(=O)c3ccc(C)c(C)c3)c2N)c(C)c1 | -35.0% | . | -31.3% | 27.7% | ?
COC1C(OC(=O)/C=C/C=C/C=C/C=C/C(=O)O)CCC2(CO2)C1C1(C)OC1CC=C(C)C (centres undefined) | . | -16.5% | . | . | ?
CCc1cc2c(NCc3ccco3)ncnc2s1 | 56.2µM* | 12.1% | ? | 5.0% | 44.7µM*
COc1ccccc1N1CCN(C(c2cc3cc(C)ccc3[nH]c2=O)c2nnnn2C2CCCC2)CC1 (centres undefined) | -38.2% | ? | -16.3% | 20.2% | ?
O=C(NCCSc1c[nH]c2ccccc12)c1ccco1 | 3.0% | 2.2% | -3.5% | 35.4% | 70.8µM*
COc1ccc(/C=C2\SC(=S)N(NS(=O)(=O)c3ccc(C)cc3)C2=O)c(OC)c1 | ? | -25.6% | 56.2µM* | -19.1%[57 µM] | -45.6%
Cc1ccc(-n2cc(C(C)(C)C)[nH]c2=S)cc1 | ? | -12.6% | 44.7µM* | ? | -12.3%[2.33 µM]
O=C(O)CCCNc1cc(N2CCN(C3CCCCC3)CC2)c2noc3c2c1C(=O)c1ccccc1-3 | 31.6µM* | . | 35.5µM* | 22.4µM* | 15.8µM*
COc1cccc(-c2nc(N3CCCCC3)c3ccccc3n2)c1O | . | . | 35.5µM* | ? | .
COc1ccccc1CNc1nc(-c2ccc(N(C)C)cc2)nc2ccccc12 | . | 15.8µM* | . | . | .
O=C1Cc2cc(S(=O)(=O)N3CCN(c4ccc(Cl)cc4)CC3)ccc2N1 | . | . | -34.0%[229 µM] | . | .
Cc1cc(=O)n2nc(N3CCC(C(=O)NCCc4ccccc4)CC3)sc2n1 | -5.0% | -1.5% | -12.0% | 21.9% | 59.2%[59 µM]
CN(C)CCCn1c2c(c(SCC(=O)Nc3cccc4ccccc34)nc1=O)CCCC2 | 3.3% | . | -4.8% | 19.0% | 39.8µM*
O=c1c(=O)n(-c2cccc(Cl)c2)ccn1Cc1cccc(F)c1 | 1.2% | . | -1.0% | 43.1% | ?
C/C(=N\NC(N)=S)C1=CCC2C3CC[C@H]4CC(O)CC[C@]4(C)C3CC[C@]12C (some centres undefined) | -1.3% | 39.8µM* | -18.5% | ? | 8.91µM*
CCOC(=O)N1CCN(c2nc(-c3ccc(Cl)cc3)cs2)CC1 | -12.7% | ? | -6.7% | 54.5% | 11.2µM*
COc1cc(C)c(Cl)cc1S(=O)(=O)NCCc1c(C)[nH]c2ccccc12 | 31.6µM* | . | ? | -10.5% | -29.7%[59 µM]
COc1ccc2[nH]cc(CCNc3nc(-c4ccoc4)nc4ccccc34)c2c1 | . | -5.2% | . | . | .
O=C(COc1ccccc1)OCc1cc(=O)n2nc(C3CC3)sc2n1 | -14.5% | . | -1.7% | 38.3% | 15.8%[59 µM]
